Among the data in PubChem BioAssay are composite z-score values, retold here.

The experiment has as its system Sam68 (KHDRBS1). Nature of the experiment: Sam68 small-molecule binders, primary screen, biochemical, small-molecule microarray, 635 nm fluorescence (AID 1125).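 Also: score merges 667 nm channel intensity with signal to noise over triplicate slides.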 The settings on record: small-molecule microarray binding, higher = more signal.
On to `O=C1O[C@H](c2ccccc2)[C@H](c2ccccc2)N2[C@H]1[C@@H](C(=O)NC[C@H](O)c1ccccc1)[C@]1(C(=O)Nc3ccc(C#CC4(O)CCCCCC4)cc31)[C@H]2c1ccccc1OCCO`, for which the composite z-score amounted to 1.32.
`C=C(/C(=C/C[C@@H](OC(=O)c1ccncc1)c1ccc(CO)o1)c1cc(C(=O)OC)ccc1OC)C(C)C` came in with a composite z-score of 1.3.
Turning to `COc1ccc([Si](C)(C)[C@@H]2[C@@H](CCO)O[C@]3(C(=O)N(Cc4ccccc4)c4ccc(N(C=O)c5ccccc5)cc43)[C@H]2C)cc1`, the composite z-score amounted to 0.601.
Take `CCCCCCC#C[Si](O[C@H](c1ccccc1)c1cn([C@H](C)c2ccccc2)nn1)(C(C)C)C(C)C`: the composite z-score was found to be 0.729.
For the compound `[N-]=[N+]=NCc1ccccc1[C@@H]1OC(c2ccc(OCCCO)cc2)=N[C@]1(Cc1ccccc1)C(=O)O`, the composite z-score came to 1.13.
Under `CCCC[C@@H]1C[C@H]1[C@@H](NC(=O)c1ccccc1)c1ccc(-c2ccccc2)cc1` stands 0.893; under `Cc1ccc(S[C@]2(C(=O)NCCN3CCOCC3)CC(=O)N(C3CCCCC3)[C@@H]2c2ccc(CO)cc2)cc1`, 1.16.
As to `CC(C)NC(=O)[C@@]1(c2ccc([N+](=O)[O-])cc2)CC(=O)N(C(C)C)[C@@H]1c1ccc(CO)cc1`, the composite z-score was 0.0001.
For `C=CCN1Cc2ccccc2C[C@@]2(COC(c3ccc(OCCCO)cc3)=N2)C1=O`, the composite z-score stood at 0.811.
`COCCn1c(C(=O)N2CCCC2)cc2c1C[C@H]1CN(C(=O)c3ccccc3)[C@@](Cc3ccc(OC)cc3)(C(=O)OC)[C@@H]21`: the composite z-score was 0.424.
Compound `C=C[C@@H](C)[C@@H](OC(=O)Nc1ccc(OC)cc1)c1ccc(O)c2ccccc12` gave a composite z-score of 0.349.
